An excerpt weighted towards active compounds, which were near 7.9% of everything screened.
HCV inh = inhibitors of hepatitis C virus infection. Huh7.5.1 HCVcc-Cre infection, luciferase reporter, 44 h. Potency, µM (highest dose often 41.8 µM), for inactives: at the top dose activity change, negative = inhibition, actives largely listed as inhibitors. 340,000 compounds, 3.4% hits. AID 651820; active means well fitted inhibition curve with a large enough effect; inconclusive means small, poorly fitted or top-dose-only effect, or another doubt; inactive means no such curve, though single readings can be large or run the other way; further: potency means the concentration at half of the fitted maximal effect
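HCVcc-Cre virus at an moi near 0.5 was added right after compound to cells cultured 4 h from seeding (1,000 cells/well). Luciferase activity was determined 44 h later, 15 min after substrate addition at RT.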
Marburg entry inh = blocks Marburg virus binding to or entry into cells; Marburg virus pseudotyped entry inhibition, cell reporter; Potency, µM (series often up to 37.8 µM), for the others: at the highest dose activity change, negative = inhibition, usual class: inhibitors; 300,000 compounds, 1.8% hits; calls by dose curve; tested in HEK293 cells; further: potency means the concentration at half of the fitted maximal effect
HCMV inh = human cytomegalovirus inhibition; HFF cells, HCMV-luciferase reporter, 72 h; stronger effect = lower value; activity change, negative = inhibition, % at 57.5 µM; 410,000 compounds, 4.5% hits; in the data active means activity change below about -60%; inconclusive means no clear call, values can overlap the other calls; inactive means above about -39%
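Human foreskin fibroblasts infected with luciferase-reporter HCMV at MOI 1 PFU/cell, compounds at two doses. Luciferase measured 72 h post infection; normalized to buffer-only basal and Salinomycin (10uM) controls.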
Lassa entry inh = Lassa virus entry inhibition; Lassa virus pseudotype entry inhibition, cell reporter; Potency, µM (top dose mostly 37.9 µM), for inactives: top-dose activity change, negative = inhibition, usual class: inhibitors; 300,000 compounds, 1.2% hits; calls by dose curve; tested in HEK293 cells; further: potency means the concentration at half of the fitted maximal effect; nearly all actives have a fitted effect of over 50% in size
FMDV antiviral = antivirals against foot and mouth disease virus; FMDV antiviral cell-based qHTS; Potency, µM (series often up to 57.9 µM), for inactives: at the top dose activity change, negative = inhibition, hits mostly inhibitors; 410,000 compounds, 1.2% hits; calls by dose curve; tested in HEK293T cells; further: read-out not given here; potency means the concentration at half of the fitted maximal effect; nearly all actives have a fitted effect of over 45% in size
* = called active by the depositor; ? = inconclusive; . = no result shown; ! = a repeat was not active; [ ] = remark or other dose. On the % scale 0 is the no-effect control and ±100 the full control effect.

SMILES	HCV inh	Marburg entry inh	HCMV inh	Lassa entry inh	FMDV antiviral
COc1cc(C(C[N+](=O)[O-])c2c(C)cc3ccccn23)ccc1O (stereo not drawn)	?	-22%[46.1 µM]	-64*	.	22µM*
CSc1ccc(Nc2nn(-c3ccc(OC(F)(F)F)cc3)nc2C(C)=O)cc1	.	-1%[46.1 µM]	?	6%[46.1 µM]	3%
CSc1ccc(S(=O)(=O)Nc2ccc3c4c(cccc24)CC3)cc1	?	?	-82*	-19%	-8%
CCN(Cc1ccc(OC)c(COC)c1)CC1CCCN(CCc2cccc(OC)c2)C1 (stereo not drawn)	7.9µM*	.	-75*	.	-30%
Cc1cc(NCC2CCCCC2)nc2ccccc12	?	1µM*	-4	.	-2%
COc1cc(/C=C2\SC(c3ccc(C)cc3)=NC2=O)cc(OC)c1O	-2%	-18%	-75*	3%	17%
Cn1c(=N)n(CC(=O)c2ccc(Br)cc2)c2ccccc21	6.3µM*	?	27	10µM*	-9%
COc1ccc(N/C=C(\C#N)c2ccc(OCCCF)cc2)cc1	?	?	-91*	-4%	4%
Cc1cc(C)c2nc(/N=C(\N)NC(=O)Nc3ccccc3)nc(C)c2c1	11µM*	?	?	?	?
O=C(NCc1ccccc1)c1cccn1-c1nnc(N2CCCCC2)s1	.	.	?	-10%[46.1 µM]	28%
c1ccc2c(c1)NC1(CCCC1)n1c-2nc2ccccc21	11µM*	?	-28	-2%	.
COc1cc(C(=O)N/N=C/c2ccsc2C)cc(OC)c1OC	?	?	-79*	?	-13%
CC(=N)c1c(O)c2ccccc2oc1=O	2%	.	2	.	42%
Cc1ccc(OCc2ccc(C(=O)NCc3cccnc3)cc2)cc1C	?	8.9µM*	-72*	7.9µM*	-16%
Cc1ccc2scc(N3CCN(c4ccccc4)CC3)c(=O)c2c1	.	.	14	16%[46.1 µM]	0%
Cc1c(C(=O)NCc2ccc3c(c2)OCCO3)sc(=O)n1Cc1cccc(C(F)(F)F)c1	.	.	-79*	.	-20%
COc1cc(OC)c(C(=O)O/N=C(\N)c2ccccn2)cc1OC	-10%	.	57	.	57%
CCCn1c2ccccc2c2cnn(CC(=O)NCCCN3CCCCC3)c(=O)c21	-10%	.	-24	-3%[46.1 µM]	?
N/C(=N\OC(=O)C12CC3CC(CC(C3)C1)C2)c1ccccc1	5µM*	?	65	?	47%
COc1ccc(OC)c(NC(=O)CNC(=O)Cn2cnc3ccccc3c2=O)c1	?	0.71µM*	1	-4%	-4%
Cc1cc(O)ccc1C1(c2ccc(O)cc2C)OC(=O)c2ccccc21	2%	?	-96*	5%	-11%
Cc1oc(-c2ccc(Cl)cc2)nc1CSCC(=O)NC1CCN(Cc2ccccc2)CC1	4µM*	?	-85*	?	?
COc1cc(C2CC(=O)c3c([nH]c(C(=O)OCC4CCCCC4)c3C)C2)cc(OC)c1OC (stereo not drawn)	.	?	?	-7%[46.1 µM]	?
Cc1c(Cl)cccc1NC(=O)CSc1nc(=O)n(Cc2ccco2)c2c1CCC2	.	.	?	-17%[46.1 µM]	0%
CNc1nc2cnc(Nc3ccc(F)c(Cl)c3)cc2n1-c1cc(OC)c(OC)c(OC)c1	.	.	76	.	.
SMILES	HCV inh	Marburg entry inh	HCMV inh	Lassa entry inh	FMDV antiviral
CCOC(=O)C1=C(CN2CCC(C(=O)OCC)CC2)NC(=O)NC1c1ccc(Cl)cc1 (stereo not drawn)	.	-3%[46.1 µM]	4	2%[46.1 µM]	-30%
CCOC(=O)c1c(Nc2ccc(OCC)cc2)nnc(-c2ccccc2)c1-c1ccccc1	.	-25%[46.1 µM]	-34	?	0%
O=C(CSc1ncnc2sc3c(c12)CCCC3)N1CCC(c2noc3ccc(F)cc23)CC1	11µM*!	?	11	-25%	3%
COc1cc(C(=O)NCc2nc(-c3ccc(Cl)cc3)no2)cc(OC)c1OC	.	?	?	19%[46.1 µM]	-9%
CCN(CC)CC(O)COc1ccc2c(c1)OCO2 (stereo not drawn)	3%	?	-98*	2%	-19%
CCN(CC)CCn1c2ccccc2c2nc3ccccc3nc21	?	.	-102*	.	-15%
OC(c1ccc2c(c1)CN(Cc1ccc3nsnc3c1)CCO2)C1CCCCC1 (stereo not drawn)	.	.	.	.	-10%
CO[C@H]1[C@H](NC(=O)c2ccsc2)c2ccccc2C12CCN(Cc1c(O)ccc3ccccc13)CC2	.	.	.	.	13%
COc1cc(NC(=O)C(Cc2ccccc2)NS(=O)(=O)c2cccs2)cc(OC)c1 (stereo not drawn)	.	.	8	1%[46.1 µM]	0%
Cc1ccc(C)c(NC(=O)N2CCC(N3CCN(Cc4ccc(F)cc4)C(=O)C3=O)CC2)c1	.	.	6	8%[46.1 µM]	-4%
COc1ccc(NC(=O)c2ccc3c(c2)nnn3C2CCCC2)cc1Cl	.	.	-24	-14%[46.1 µM]	-11%
COc1ccc(Nc2cc3c(cn2)cc(-c2cccc(C(F)(F)F)c2)n3C)c(OC)c1	.	.	-1	.	.
CCc1ccc(CNC(=O)C2CCCN(c3nnc(C)c4c(C)n(-c5ccc(OC)cc5)nc34)C2)cc1 (stereo not drawn)	.	.	-30	?	-6%
N#Cc1nc(-c2cccs2)oc1NCc1ccc(Cl)cc1	10µM*	-3%	-33	1%	12%
CC[C@@H](O)C[C@H]1CCC[C@@]2(C[C@@H]3OC(=O)/C=C/[C@@](C)(O)[C@@H](O)[C@H](C)[C@@H](O)[C@H](OC4CCC(N(C)C)C(C)O4)[C@@H](O)[C@](C)(O)CCCCC/C=C/[C@@H]4CC(C)(C)O[C@@]4(O)C[C@H](O2)[C@H]3C)O1 (stereo partly drawn)	?	-25%	-97*	?	?
O=C([C@H](c1ccccc1)N1CCOCC1)N1CCOCC1	.	29%[46.1 µM]	.	.	.
O=C(Nc1nc(-c2ccccc2)cs1)C1COc2ccccc2O1 (stereo not drawn)	-11%	5%	44	-8%	-13%
COc1ccc(NC(=O)Cn2nc3c(cc2=O)CCCC3)cc1Cl	.	.	-15	14%[46.1 µM]	-9%
Cc1ccc(OCc2nnc(SCc3cc(=O)[nH]c4ccccc34)o2)cc1	-13%	-8%	60	-19%	?
COc1ccc(C(=O)NCCNC(=O)c2ccccn2)cc1	21%	16%[46.1 µM]	-9	4%[46.1 µM]	13%
COc1ccc(N(CC(=O)Nc2ccc(OC)c(OC)c2)S(=O)(=O)c2ccccc2)cc1Cl	13µM*	.	59	.	-18%
CC(C)CNc1ncnc2c1sc1nc(N3CCOCC3)c3c(c12)CC(C)(C)OC3	?	18%	-2	-8%	0%
CN(C)CCCN1C(=O)c2cc3ccccc3cc2C1=O	13%	.	19	.	-4%
Cc1ccc(S(=O)(=O)c2nnn3c2nc(NCCc2ccccc2)c2sccc23)cc1	.	.	-65*	-2%[46.1 µM]	-12%
CC(C)(C)C(=O)Nc1ccc(C(=O)N/N=C/c2ccccc2OC(=O)c2ccccc2)cc1	?	?	-35	?	0%
CCCCOc1ccc(S(=O)(=O)NCc2csc(C)n2)cc1	?	-27%	-67*	-4%	.
O=C(Nc1cccc(C(F)(F)F)c1)C1CCCN1S(=O)(=O)c1cccc2cccnc12 (stereo not drawn)	?	?	-93*	?	?

Screening data deposited in PubChem BioAssay by National Center for Advancing Translational Sciences (NCATS).
